Source: PubChem
ASM inhibitor: Inhibitors of Secretory Acid Sphingomyelinase (S-ASM): qHTS; AID 504937, 2011; 340,000 compounds, 0.006% hits; Potency, µM (highest dose often 57.5 µM), for inactives: top-dose activity change, negative = inhibition, most hits filed as inhibitors; placental ASM, HMU-PC fluorogenic substrate, 60 min; also: potency is read from the fitted curve at half-maximal effect
Target sequence (P17405 47-631 limits assumed): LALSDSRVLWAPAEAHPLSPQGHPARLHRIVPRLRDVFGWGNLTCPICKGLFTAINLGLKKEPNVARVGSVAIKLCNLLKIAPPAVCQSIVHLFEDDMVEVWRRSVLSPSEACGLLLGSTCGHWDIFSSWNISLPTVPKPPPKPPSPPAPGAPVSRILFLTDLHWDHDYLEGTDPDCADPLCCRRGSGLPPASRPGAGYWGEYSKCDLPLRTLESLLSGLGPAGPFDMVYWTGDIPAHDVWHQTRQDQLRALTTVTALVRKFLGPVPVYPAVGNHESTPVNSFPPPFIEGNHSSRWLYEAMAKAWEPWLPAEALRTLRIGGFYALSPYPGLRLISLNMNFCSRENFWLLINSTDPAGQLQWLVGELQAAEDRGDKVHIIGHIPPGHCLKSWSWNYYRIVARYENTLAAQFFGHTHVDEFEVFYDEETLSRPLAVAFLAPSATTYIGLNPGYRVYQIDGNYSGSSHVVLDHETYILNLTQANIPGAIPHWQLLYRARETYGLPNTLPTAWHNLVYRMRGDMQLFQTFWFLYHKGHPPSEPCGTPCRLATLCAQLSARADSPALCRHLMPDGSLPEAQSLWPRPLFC
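Fluorescence read-out (Ex 386 nm, Em 447 nm) after stopping the reaction at pH 10. Enzyme: ASM from human placenta; substrate HMU-PC0, 9 uM final; 60 min, 37 °C. Compound preincubation 10 min, ambient temperature.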
IL1B secr inh: qHTS for Inhibitors of Inflammasome Signaling: IL-1-beta AlphaLISA Primary Screen; AID 743279, 2014; activity change, % at 57.5 µM; 360,000 compounds, 4.7% hits; THP-1 LPS/ATP IL-1B secretion, AlphaLISA, 16 h; active compounds read low; in the data active = activity change below about -50%; inconclusive = mostly about -30% to -49%; also: % is scaled to controls: 0 for no effect and ±100 for the full control effect
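THP-1 cells pretreated 1 hr with compounds (up to 57.5 uM final), then stimulated with LPS (250 ng/mL final) plus ATP (1.25 mM final); secreted IL-1B measured by AlphaLISA after 16 hr, decreased signal indicating inhibition.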
DT40 TDP1 CPT: qHTS for Inhibitors of human tyrosyl-DNA phosphodiesterase 1 (TDP1): qHTS in cells in presence of CPT | chicken DT40 Tdp1-/-;hTDP1 cells + 20 nM CPT, ATP luminescence, 48 h | Potency, µM (titrated, usually from 46.2 µM), for the others: top-dose activity change, negative = growth inhibition, most hits filed as inhibitors | 420,000 compounds, 12% hits; also: potency is read from the fitted curve at half-maximal effect; % is scaled to controls: 0 for no effect and ±100 for the full control effect; nearly all actives have a fitted effect of over 55% in size
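Chicken DT40 Tdp1-/- cells complemented with human TDP1, 400 cells/well, exposed to compounds plus 20 nM camptothecin for at least 48 h at 37 C; viability read as ATP content by CellTiter-Glo luminescence.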
HepG2 viability: qHTS for Inhibitors of TGF-b: Cytotox Counterscreen. HepG2 CAGA-GFP viability, ATP luminescence, 18 h. Potency, µM (top dose mostly 46.1 µM), inactives show at the top dose activity change, negative = cytotoxicity, usual class: cytotoxic. 410,000 compounds, 0.76% hits. AID 588856, 2011; also: potency is read from the fitted curve at half-maximal effect
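HepG2 CAGA-GFP cells (1000/well, DMEM with 1% FBS) received compound, then TGF-beta at 500 pg/mL final, and were incubated 18 hours at 37 degrees C. Viability was read by CellTiter-Glo luminescence. Media-only wells were set as complete cell-killing and DMSO as no toxicity.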
TDP1 cell noCPT: qHTS for Inhibitors of human tyrosyl-DNA phosphodiesterase 1 (TDP1): qHTS in cells in absence of CPT; 420,000 compounds, 15% hits; DT40 Tdp1-/- hTDP1 cells, no CPT, ATP luminescence, 48 h; Potency, µM (series often up to 46.2 µM), without a hit: at the top dose activity change, negative = growth inhibition, usual class: inhibitors; also: potency is read from the fitted curve at half-maximal effect; % is scaled to controls: 0 for no effect and ±100 for the full control effect; nearly all actives have a fitted effect of over 55% in size
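No-CPT arm: Tdp1-/-;hTDP1 DT40 cells (400/well) plus compounds, incubated ≥48 hr at 37 °C. Readout CellTiter-Glo luminescence.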
TGFb SMAD3 inh: qHTS for Inhibitors of TGF-b. HepG2 CAGA-GFP TGF-b/SMAD3 reporter, GFP fluorescence, 18 h; TGF-beta stimulated, 500 pg/mL final. 410,000 compounds, 1.2% hits. AID 588855, 2011. Potency, µM (highest dose often 46.1 µM), inactives show at the highest dose activity, negative = inhibition, usual class: inhibitors; also: potency is read from the fitted curve at half-maximal effect; % is scaled to controls: 0 for no effect and ±100 for the full control effect; nearly all actives have a fitted effect of over 65% in size
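Read-out: total well GFP (ex488/em500-530) summed from mean per-cell fluorescence. Cells: HEPG2 CAGA-GFP, 1% FBS DMEM, 18 h at 37 degrees C with 500 pg/mL final TGF-beta. Unstimulated wells served as the full-inhibition control; stimulated DMSO wells = 0%.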
* = called active by the depositor. Shown are actives, neighbours in structure and some others; about 19% of the full set was active somewhere. Unless noted, calls follow the shape of the dose curve; as a rule, active = well fitted curve in the direction sought with a large enough effect; inconclusive = small, poorly fitted or top-dose-only effect, or another doubt; inactive = no such curve, though single readings can be large; an effect the other way counts as inactive or inconclusive.

Screening CCCCn1nnnc1C(c1cc2ccccc2o1)N1CCCC1 (centres undefined) returned IL1B secr inh 18, DT40 TDP1 CPT inconclusive and TDP1 cell noCPT -88%.
Screening COc1ccccc1Cc1c(C2CCCCC2)nc2ccc(Cl)cn12 returned IL1B secr inh -14, DT40 TDP1 CPT 23µM*, HepG2 viability 18µM*, TDP1 cell noCPT 26µM* and TGFb SMAD3 inh inconclusive.
Screening FC(F)(F)c1ccc(C2[C@H]3CN(CC4CCCCC4)[C@H](c4ccccc4)C34CC2(c2cccnc2)C4)cc1 (some centres undefined) returned ASM inhibitor -1%, IL1B secr inh -4, DT40 TDP1 CPT inconclusive, HepG2 viability -3%, TDP1 cell noCPT 16µM* and TGFb SMAD3 inh inconclusive.
For Cc1ccc(S(=O)(=O)c2nc(-c3ccco3)oc2SC(C)c2ccccc2)cc1 (centres undefined) the results were DT40 TDP1 CPT inconclusive, HepG2 viability 3%, TDP1 cell noCPT inconclusive and TGFb SMAD3 inh -3%.
For CCCCNc1c(-c2ccc(OC)c(Sc3ccc(OC)cc3)c2)nc2cnccn12 the results were ASM inhibitor 334%, IL1B secr inh 55, DT40 TDP1 CPT inconclusive, HepG2 viability -24%, TDP1 cell noCPT 23µM* and TGFb SMAD3 inh inconclusive.
For Cc1ccc2nc(NCc3ccccc3)c(C=NCc3ccccc3)c(=O)n2c1 the results were ASM inhibitor 14%, IL1B secr inh 13, DT40 TDP1 CPT 1%, HepG2 viability -20%, TDP1 cell noCPT -23% and TGFb SMAD3 inh 0%.
Screening CCN1CCN(S(=O)(=O)c2ccc(F)c(C(=O)Nc3c(F)cc(F)cc3Br)c2)CC1 returned ASM inhibitor 0%, IL1B secr inh 0, DT40 TDP1 CPT -16%, HepG2 viability -4%, TDP1 cell noCPT 2% and TGFb SMAD3 inh -16%.
`Cn1ncc([N+](=O)[O-])c1C(=O)NC1CCCCC1` gave ASM inhibitor 8%, IL1B secr inh -9, DT40 TDP1 CPT -6%, HepG2 viability -6%, TDP1 cell noCPT -12% and TGFb SMAD3 inh -13%.
Screening CC(C)C[C@H]1CN=C(Nc2ccccc2)N1CCCC1CCCCC1 returned ASM inhibitor -6%, IL1B secr inh -63*, DT40 TDP1 CPT inconclusive, HepG2 viability -22%, TDP1 cell noCPT 18µM* and TGFb SMAD3 inh -26%.
Screening Cc1cc(-n2c(C)cc(C(=O)COc3ccccc3[N+](=O)[O-])c2C)no1 returned ASM inhibitor -5%, IL1B secr inh 0, DT40 TDP1 CPT 16µM*, HepG2 viability -18%, TDP1 cell noCPT 23µM* and TGFb SMAD3 inh -4%.
Screening O=C(Nc1ccc(Br)cn1)c1coc(=O)c(Br)c1 returned ASM inhibitor inactive, IL1B secr inh inconclusive, DT40 TDP1 CPT 1.5µM*, HepG2 viability -175%, TDP1 cell noCPT 3.7µM* and TGFb SMAD3 inh -16%.
Screening CCc1cccc(NC(=O)CCc2c(C)nc3c(c2C)c(=O)n(C)c(=O)n3C)c1 returned DT40 TDP1 CPT 23µM*, HepG2 viability -13%, TDP1 cell noCPT inconclusive and TGFb SMAD3 inh -19%.
